Here are results for 4 compounds from PubChem BioAssay (EPA / NIEHS).

Structures are written as SMILES. Results filed as inconclusive are left out. The source made the active and inactive calls. The calls were made as follows, unless noted: active = hit-call score of the fitted dose curve at least 0.9, where 1 is the maximum; inactive = score below 0.9.

What is called AC50 is the midpoint of the concentration-response curve, whichever way the signal moves.

The target in experiment [1] is Paired box protein Pax-6 (Homo sapiens) (UniProt P26367). The experiment can be described thus: ATG_Pax6_CIS: Attagene CIS-FACTORIAL HepG2 Assay for human Paired Box 6 (PAX6) (AID 2282956). To be noted: HepG2 CIS-FACTORIAL PAX6 reporter transcription, RNA readout; actives raise or lower the signal. In outline:
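Readout: reporter transcript fluorescence after RT-PCR and capillary electrophoresis. Cells: HepG2, transiently transfected with cis-regulated MRTUs. Exposure 24 h. Gain or loss of signal fitted bidirectionally relative to DMSO.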

Experiment [2] in a line: ATG_PXRE_CIS: Attagene CIS-FACTORIAL HepG2 Assay for human Pregnane X Receptor Element (PXRE) (AID 2282957). To be noted: HepG2 Attagene CIS-FACTORIAL PXRE reporter, mRNA; actives raise or lower the signal. A digest of the protocol:
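After a 24 h chemical incubation, total RNA from transfected HepG2 cells was reverse-transcribed and reporter cDNA amplified, FAM-labeled, HpaI-digested and sized by capillary electrophoresis. DMSO served as baseline for bidirectional curve fitting.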

Experiment [3] can be described thus: ATG_PPRE_CIS: Attagene CIS-FACTORIAL HepG2 Assay for human Peroxisome Proliferator-activated Response Element (PPRE) (AID 2282958). To be noted: HepG2 PPRE cis-element reporter, Attagene transcription factor profiling; actives raise or lower the signal. A digest of the protocol:
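Read-out: fluorescent reporter mRNA fragments resolved by capillary electrophoresis after RT-PCR. HepG2 cells carried transiently transfected PPRE-driven cis reporter constructs and were dosed for 24 h; gain or loss of signal fitted relative to DMSO.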

Experiment [4] can be described thus: ATG_RORE_CIS: Attagene CIS-FACTORIAL HepG2 Assay for human RAR-related Orphan Receptor Element (RORE) (AID 2282959). To be noted: HepG2 Attagene cis-factorial RORE reporter, mRNA; actives raise or lower the signal. A digest of the protocol: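 Readout: fluorescent reporter mRNA by RT-PCR plus capillary electrophoresis, 24 h after dosing transfected HepG2 cells. Endogenous transcription factor activity on a cis promoter element is measured. Gain or loss of signal fitted against DMSO.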

The nature of experiment [5]: ATG_Sox_CIS: Attagene CIS-FACTORIAL HepG2 Assay for human SRY-box transcription factor (SOX) (AID 2282960). To be noted: HepG2 Attagene cis-factorial SOX reporter, mRNA; actives raise or lower the signal. A digest of the protocol:
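Read-out: fluorescent RT-PCR products of SOX1-linked reporter transcripts resolved by capillary electrophoresis, fitted bidirectionally against DMSO. Transiently transfected HepG2 cells, 24 h after chemical exposure, endogenous transcription factor activity.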

Experiment [6] addresses Transcription factor Sp1 (Homo sapiens) (UniProt P08047). The experiment can be described thus: ATG_Sp1_CIS: Attagene CIS-FACTORIAL HepG2 Assay for human Specificity Protein 1 (Sp1) (AID 2282961). To be noted: HepG2 Sp1 cis-reporter transcription, actives raise or lower the signal. In outline: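 Read-out: fluorescence of 6-FAM-labeled, HpaI-digested RT-PCR products separated by capillary electrophoresis. HepG2 cells carried transfected cis-element reporter units and were exposed to chemicals for 24 h; gain or loss of signal fitted relative to DMSO.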

The nature of experiment [7]: ATG_SREBP_CIS: Attagene CIS-FACTORIAL HepG2 Assay for human Sterol Regulatory Element Binding (SREBP) (AID 2282962). The conditions noted are these: HepG2 Attagene cis-factorial SREBP reporter, mRNA; actives raise or lower the signal. In outline: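 Readout: fluorescent reporter-transcript peaks resolved by capillary electrophoresis after RT-PCR. Cells were human HepG2 carrying transfected cis-promoter reporter constructs, dosed for 24 h. Gain or loss of signal was fitted against DMSO controls.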

The target in experiment [8] is Signal transducer and activator of transcription 3 (Homo sapiens) (UniProt P40763). The experiment can be described thus: ATG_STAT3_CIS: Attagene CIS-FACTORIAL HepG2 Assay for human Signal Transducer and Activator of Transcription 3 (STAT3) (AID 2282963). The conditions noted are these: HepG2, Attagene cis-factorial STAT3 reporter transcription; actives raise or lower the signal. In outline: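 Cis-factorial format: endogenous transcription factors in HepG2 drive transfected reporter units. After 24 h treatment, reporter RNA was reverse-transcribed, amplified, FAM-labelled and HpaI-digested before CE analysis; activity scored in both directions against DMSO.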
Chain of Signal transducer and activator of transcription 3 (Homo sapiens) (P40763 whole entry, looked up): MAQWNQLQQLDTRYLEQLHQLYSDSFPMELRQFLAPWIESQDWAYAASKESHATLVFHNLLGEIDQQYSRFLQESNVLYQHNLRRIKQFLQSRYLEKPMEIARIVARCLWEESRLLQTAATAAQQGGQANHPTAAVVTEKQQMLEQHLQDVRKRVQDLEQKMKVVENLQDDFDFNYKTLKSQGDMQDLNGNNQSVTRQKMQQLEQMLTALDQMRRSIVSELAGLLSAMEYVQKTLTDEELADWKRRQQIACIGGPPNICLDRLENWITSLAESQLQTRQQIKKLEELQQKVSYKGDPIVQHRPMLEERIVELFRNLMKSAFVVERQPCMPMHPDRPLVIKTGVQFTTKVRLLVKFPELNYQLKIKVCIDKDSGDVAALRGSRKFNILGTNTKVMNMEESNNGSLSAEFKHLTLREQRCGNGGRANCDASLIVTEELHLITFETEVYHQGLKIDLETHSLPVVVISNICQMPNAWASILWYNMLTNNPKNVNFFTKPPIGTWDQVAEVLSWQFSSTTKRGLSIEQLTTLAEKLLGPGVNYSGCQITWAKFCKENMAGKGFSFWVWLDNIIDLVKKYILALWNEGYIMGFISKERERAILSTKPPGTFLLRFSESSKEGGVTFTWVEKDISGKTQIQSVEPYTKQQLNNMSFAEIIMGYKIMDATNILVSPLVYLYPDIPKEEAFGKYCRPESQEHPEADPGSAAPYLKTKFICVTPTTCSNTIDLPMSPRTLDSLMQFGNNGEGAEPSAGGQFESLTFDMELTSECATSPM

Experiment [9] in a line: ATG_TA_CIS: Attagene CIS-FACTORIAL HepG2 Assay for human TA Basal Promoter (AID 2282964). The conditions noted are these: HepG2 Attagene CIS-factorial TA basal promoter reporter; actives raise or lower the signal. A digest of the protocol:
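Steps: transfect HepG2 with MRTUs; dose 24 h; isolate RNA, DNase-treat, reverse-transcribe; PCR and FAM-label reporter cDNA; digest with HpaI 2h at 37 C; run capillary electrophoresis. Activity fitted both directions against DMSO.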

Experiment [10] in a line: ATG_TCF_b_cat_CIS: Attagene CIS-FACTORIAL HepG2 Assay for human T-Cell-Factor with beta-catenin (TCF/b-cat) (AID 2282965). To be noted: HepG2 TCF/beta-catenin cis-reporter transcription, actives raise or lower the signal. A digest of the protocol:
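Measured: reporter mRNA in HepG2 transiently transfected with cis-promoter reporter units, 24 h after chemical addition. Fitting was bidirectional, DMSO as negative control.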

A short description of experiment [11]: ATG_TAL_CIS: Attagene CIS-FACTORIAL HepG2 Assay for human TAL Basal Promoter (AID 2282966).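 Also: background control endpoint measuring basal TAL promoter reporter mRNA not a specific factor.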 To be noted: HepG2 Attagene cis-factorial TAL promoter reporter; actives raise or lower the signal. In outline:
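Basal-promoter background-control endpoint from a multiplexed HepG2 reporter panel. Cells were exposed 24 h, then reporter mRNA was read by RT-PCR/CE fluorescence and fitted in both directions relative to DMSO.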

The nature of experiment [12]: ATG_TGFb_CIS: Attagene CIS-FACTORIAL HepG2 Assay for human Transforming Growth Factor (TGF) (AID 2282967). To be noted: HepG2 Attagene CIS TGFb reporter, mRNA transcription; actives raise or lower the signal. A digest of the protocol: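 Cells were dosed for 24 hours, after which total RNA was reverse-transcribed and reporter sequences amplified, labeled and sized by capillary electrophoresis. Activity was fitted in both directions against DMSO.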

Experiment [13] is described as follows: ATG_VDRE_CIS: Attagene CIS-FACTORIAL HepG2 Assay for human Vitamin D Receptor Element (VDRE) (AID 2282968). The conditions noted are these: HepG2 VDRE cis-reporter transcription, actives raise or lower the signal. A digest of the protocol: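 Measures endogenous factor activity through cis-element-driven reporter transcripts in transiently transfected HepG2. Cells are treated 24 h; reporter mRNA is quantified by RT-PCR and capillary electrophoresis; fitting is bidirectional.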

Experiment [14] addresses Estrogen receptor (Homo sapiens) (UniProt P03372). The experiment can be described thus: ATG_ERa_TRANS: Attagene TRANS-FACTORIAL HepG2 Assay for human Estrogen Receptor alpha (ERa) (AID 2282970; active = hit-call score of the fitted dose curve at least 0.9, where 1 is the maximum). To be noted: HepG2 Attagene TRANS ERa GAL4 reporter, mRNA. A digest of the protocol: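 Gal4-fusion ERa transactivation, measured as reporter transcript level in transiently transfected HepG2 cells. Exposure 24 h; RT-PCR plus capillary electrophoresis with fluorescence detection.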

For experiment [15], the target named is X-box-binding protein 1 (Homo sapiens) (UniProt P17861). The experiment can be described thus: ATG_Xbp1_CIS: Attagene CIS-FACTORIAL HepG2 Assay for human X-box Binding Protein 1 (XBP1) (AID 2282972). The conditions noted are these: HepG2 XBP1 cis-element reporter, Attagene multiplex; actives raise or lower the signal. In outline:
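Read-out: fluorescent reporter mRNA fragments resolved by capillary electrophoresis after RT-PCR. Human HepG2 liver cells carried transfected cis-promoter reporter units and were exposed to chemicals for 24 hours. Gain or loss of signal fitted relative to DMSO baseline.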

Experiment [16] in a line: ATG_M_19_TRANS: Attagene TRANS-FACTORIAL HepG2 Assay for M19 Transcription Factor (Internal Marker) (AID 2282974; active = hit-call score of the fitted dose curve at least 0.9, where 1 is the maximum). The conditions noted are these: HepG2 Attagene TRANS-FACTORIAL M19 internal marker reporter. In outline:
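24 h chemical exposure of transiently transfected HepG2 (MRTU library). RNA → oligo(dT) RT → PCR → 6-FAM labelling → HpaI cut → CE fluorescence. Positive-direction fit vs DMSO baseline; background internal-marker readout.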

A short description of experiment [17]: ATG_GAL4_TRANS: Attagene TRANS-FACTORIAL HepG2 Assay for GAL4 (Internal Marker) (AID 2282976; active = hit-call score of the fitted dose curve at least 0.9, where 1 is the maximum). The conditions noted are these: HepG2 Attagene TRANS GAL4 internal marker reporter. In outline:
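Background-control readout: GAL4-UAS reporter transcript in transiently transfected HepG2 cells after 24 h compound exposure. Measured by RT-PCR, 6-FAM primer extension, HpaI digest and capillary electrophoresis; gain-of-signal fit versus DMSO.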

For experiment [18], the target named is Steroid hormone receptor ERR1 (Homo sapiens) (UniProt P11474). The experiment can be described thus: ATG_ERRa_TRANS: Attagene TRANS-FACTORIAL HepG2 Assay for human Estrogen-Related Receptor alpha (ERRa) (AID 2282971; active = hit-call score of the fitted dose curve at least 0.9, where 1 is the maximum). To be noted: HepG2 Attagene TRANS reporter, ERRa transactivation. A digest of the protocol: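 HepG2 cells transiently transfected with GAL4-UAS reporter units and chimeric NR-Gal4 constructs; after 24 hour compound incubation, reporter mRNA quantified by RT-PCR, fluorescent labelling and capillary electrophoresis, gain of signal versus DMSO.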
Chain of Steroid hormone receptor ERR1 (Homo sapiens) (P11474 whole entry, looked up, the tested form may be a part): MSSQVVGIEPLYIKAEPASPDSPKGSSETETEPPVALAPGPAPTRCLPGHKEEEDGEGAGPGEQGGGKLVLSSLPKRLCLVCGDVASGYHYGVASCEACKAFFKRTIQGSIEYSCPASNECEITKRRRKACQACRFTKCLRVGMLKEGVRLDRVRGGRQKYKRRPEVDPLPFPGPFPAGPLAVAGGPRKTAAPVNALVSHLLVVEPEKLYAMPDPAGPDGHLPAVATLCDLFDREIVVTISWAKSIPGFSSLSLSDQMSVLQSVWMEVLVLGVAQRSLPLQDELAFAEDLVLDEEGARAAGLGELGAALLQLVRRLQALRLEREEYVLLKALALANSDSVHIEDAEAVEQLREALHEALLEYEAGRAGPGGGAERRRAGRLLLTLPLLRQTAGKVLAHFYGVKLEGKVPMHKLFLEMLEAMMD

Experiment [19] addresses Estrogen-related receptor gamma (Homo sapiens) (UniProt P62508). The experiment can be described thus: ATG_ERRg_TRANS: Attagene TRANS-FACTORIAL HepG2 Assay for human Estrogen-Related Receptor gamma (ERRg) (AID 2282977; active = hit-call score of the fitted dose curve at least 0.9, where 1 is the maximum;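 also: hits increase reporter signal over DMSO so potencies reflect activators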). The conditions noted are these: HepG2 Attagene TRANS reporter, ERRg transactivation. In outline:
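Readout: fluorescent reporter-mRNA fragments resolved by capillary electrophoresis after RT-PCR and HpaI cut. Cells: transiently transfected HepG2 carrying GAL4-UAS reporters driven by exogenous NR-Gal4 chimeras, dosed 24 h. Activity fitted upward relative to DMSO baseline.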

Chain of Transcription factor Sp1 (Homo sapiens) (P08047 whole entry, looked up): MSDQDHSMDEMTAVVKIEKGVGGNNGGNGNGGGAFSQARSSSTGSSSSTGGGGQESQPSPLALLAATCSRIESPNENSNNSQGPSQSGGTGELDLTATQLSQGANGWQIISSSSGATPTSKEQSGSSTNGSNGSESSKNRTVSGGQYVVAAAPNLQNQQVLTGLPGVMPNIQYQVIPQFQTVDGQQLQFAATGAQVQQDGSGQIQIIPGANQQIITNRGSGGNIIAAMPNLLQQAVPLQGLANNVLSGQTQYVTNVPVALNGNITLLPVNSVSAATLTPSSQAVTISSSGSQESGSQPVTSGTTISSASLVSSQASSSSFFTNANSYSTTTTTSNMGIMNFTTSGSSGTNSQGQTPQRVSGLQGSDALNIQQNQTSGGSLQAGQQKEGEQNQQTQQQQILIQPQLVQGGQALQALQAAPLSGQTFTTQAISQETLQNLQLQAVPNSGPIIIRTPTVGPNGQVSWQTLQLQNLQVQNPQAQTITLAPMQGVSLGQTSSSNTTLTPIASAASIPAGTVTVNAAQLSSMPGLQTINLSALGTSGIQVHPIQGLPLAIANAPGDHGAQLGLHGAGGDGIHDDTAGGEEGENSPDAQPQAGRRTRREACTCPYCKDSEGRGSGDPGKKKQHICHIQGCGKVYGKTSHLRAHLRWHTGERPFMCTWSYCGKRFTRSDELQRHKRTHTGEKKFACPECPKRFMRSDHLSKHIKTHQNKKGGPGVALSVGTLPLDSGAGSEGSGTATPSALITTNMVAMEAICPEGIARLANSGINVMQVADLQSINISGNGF
Chain of X-box-binding protein 1 (Homo sapiens) (P17861 whole entry, looked up, the tested form may be a part): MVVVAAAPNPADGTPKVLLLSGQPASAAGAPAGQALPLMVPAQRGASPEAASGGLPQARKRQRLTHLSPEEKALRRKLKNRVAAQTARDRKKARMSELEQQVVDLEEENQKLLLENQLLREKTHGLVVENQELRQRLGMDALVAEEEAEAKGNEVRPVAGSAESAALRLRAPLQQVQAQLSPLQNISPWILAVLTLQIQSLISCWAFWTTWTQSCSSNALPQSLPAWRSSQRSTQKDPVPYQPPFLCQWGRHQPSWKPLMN
Chain of Paired box protein Pax-6 (Homo sapiens) (P26367 whole entry, looked up): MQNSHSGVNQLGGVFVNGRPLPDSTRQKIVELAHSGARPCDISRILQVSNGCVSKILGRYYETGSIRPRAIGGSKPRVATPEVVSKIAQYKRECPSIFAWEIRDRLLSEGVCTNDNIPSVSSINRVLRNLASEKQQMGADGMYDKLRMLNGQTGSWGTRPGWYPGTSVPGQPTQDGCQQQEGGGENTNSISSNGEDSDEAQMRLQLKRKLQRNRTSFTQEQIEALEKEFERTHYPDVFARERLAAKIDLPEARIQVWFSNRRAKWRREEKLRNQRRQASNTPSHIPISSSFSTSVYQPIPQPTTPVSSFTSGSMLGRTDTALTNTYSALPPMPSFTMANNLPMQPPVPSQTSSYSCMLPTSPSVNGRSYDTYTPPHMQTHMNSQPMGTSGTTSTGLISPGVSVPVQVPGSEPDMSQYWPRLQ
Chain of Estrogen-related receptor gamma (Homo sapiens) (P62508 whole entry, looked up, the tested form may be a part): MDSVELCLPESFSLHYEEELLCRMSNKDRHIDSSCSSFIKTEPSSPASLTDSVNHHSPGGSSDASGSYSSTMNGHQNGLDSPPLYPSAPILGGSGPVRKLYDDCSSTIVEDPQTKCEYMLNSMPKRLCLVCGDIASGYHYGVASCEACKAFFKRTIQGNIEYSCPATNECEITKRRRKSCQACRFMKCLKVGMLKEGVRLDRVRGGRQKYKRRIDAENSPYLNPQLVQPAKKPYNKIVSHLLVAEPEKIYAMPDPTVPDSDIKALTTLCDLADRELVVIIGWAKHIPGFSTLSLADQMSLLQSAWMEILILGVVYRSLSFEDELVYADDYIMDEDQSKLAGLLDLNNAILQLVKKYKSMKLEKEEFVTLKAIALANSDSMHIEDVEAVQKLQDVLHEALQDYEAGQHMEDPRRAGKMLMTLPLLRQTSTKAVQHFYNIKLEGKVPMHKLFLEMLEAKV
Chain of Estrogen receptor (Homo sapiens) (P03372 whole entry, looked up, the tested form may be a part): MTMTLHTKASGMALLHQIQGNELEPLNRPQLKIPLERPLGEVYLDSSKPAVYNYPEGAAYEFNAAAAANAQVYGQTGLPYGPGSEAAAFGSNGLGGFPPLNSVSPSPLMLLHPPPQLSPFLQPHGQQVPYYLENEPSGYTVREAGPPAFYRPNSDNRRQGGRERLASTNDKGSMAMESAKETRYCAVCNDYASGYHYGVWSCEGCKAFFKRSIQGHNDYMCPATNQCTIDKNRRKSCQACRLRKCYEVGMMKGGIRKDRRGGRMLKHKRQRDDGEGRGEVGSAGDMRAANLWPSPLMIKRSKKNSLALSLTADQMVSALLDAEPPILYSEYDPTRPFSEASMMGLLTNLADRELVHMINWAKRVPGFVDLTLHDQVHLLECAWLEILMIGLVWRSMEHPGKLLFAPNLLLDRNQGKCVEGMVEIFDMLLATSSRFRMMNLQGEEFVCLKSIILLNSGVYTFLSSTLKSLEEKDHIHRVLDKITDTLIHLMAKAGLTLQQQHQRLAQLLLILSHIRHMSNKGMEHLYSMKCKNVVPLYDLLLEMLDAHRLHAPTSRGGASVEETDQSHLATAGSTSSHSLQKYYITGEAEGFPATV

Turning to `COc1cccc([C@H](O)C2CCN(CCc3ccc(F)cc3)CC2)c1OC`, the outcome in experiment [1], in experiment [3], in experiment [4], in experiment [5], in experiment [6] and in experiment [7] was inactive. The compound was classed as inactive in [8], in [9], in [11], in experiment [12], in experiment [13] and in experiment [14]. Moreover, the compound was classed as inactive in experiment [15], in [16] and in experiment [17]. For the same compound, the results for the concentration at half-maximal activity (AC50) in [2] and in experiment [10] were 25.8 µM (active) and 100 µM (active), respectively.

For `CN1C(=O)N(c2ccccc2Br)Cc2cnc(Nc3ccc4c(c3)OCC(CO)O4)nc21` (stereo not drawn), the result in experiment [1], in experiment [2], in experiment [5], in [6], in experiment [8] and in experiment [12] was inactive. The compound was called inactive in experiment [18], in [16] and in experiment [17]. Further, the AC50 in experiment [3] is 2.65 µM (active); in [4], 1.84 µM (active); in experiment [7] it was 21.1 µM (active); in experiment [9], 15.8 µM (active); in [10], 0.116 µM (active); in [11], 12.4 µM (active). Besides, the AC50 in [13] is 4.14 µM (active); in [15] it was 9.79 µM (active).

In the case of `NC(=O)c1nc(-c2cccc(-c3cc(F)ccc3OCC(F)(F)C(F)(F)F)c2)n[nH]1`, the AC50 in [1] is 24.3 µM (active); in experiment [2], 8.11 µM (active); in [6], 16.9 µM (active); in experiment [7], 10.3 µM (active); in [9], 43.7 µM (active); in experiment [10], 33 µM (active). Further, the AC50 in experiment [13] is 13.7 µM (active); in experiment [15] it was 44.6 µM (active). Moreover, the outcome in experiment [5], in experiment [8], in experiment [11], in [12], in [16] and in [17] was inactive. Also, the compound was classed as inactive in [19].

Regarding `O=C(Nc1ccc(Cl)cc1)Nc1ccc(Cl)c(Cl)c1`, the compound was called inactive in experiment [1], in [3], in experiment [5], in experiment [6], in [7] and in experiment [8]. Also, the compound was classed as inactive in experiment [9], in experiment [10], in [11], in experiment [12] and in [16]. Further, the AC50 in experiment [2] was 2.12 µM (active); in [4], 4.17 µM (active); in experiment [15] it was 5.26 µM (active).
